# In the supplement of paper PMC10498489:
# About 330 (14%) of roughly 2,300 compounds showed activity. A selection follows. Unmarked numbers belong to inactive results.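 How the source made its calls: active = median modified Z-score above 1.96; inactive = 1.96 or below.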
# Tested on: HepG2 Srxn1-GFP reporter cells (+30 nM CDDO-Me)
# Assay: Srxn1-GFP intensity median modified Z-score relative to plate median; higher = stronger NRF2 / oxidative stress reporter activation, active = hit call of the paper
# Conditions: 10 µM; exposure time: 24h
# In short: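 Compound at 10 μM was applied with an NRF2 activator at 30 nM to HepG2 Srxn1-GFP BAC reporter cells for 24 h, in DMSO at no more than 0.1%, using three replicate 96-well plates seeded at 20,000 cells per well. Fixed, Hoechst-stained cells were imaged confocally and cytoplasmic GFP was scored for each cell, with images under 100 cells left out. The figure reported is the replicate median of the per-plate modified Z-score of GFP intensity. Scaling relied on 1.4826 × median absolute deviation.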
row,Structure (SMILES),Srxn1-GFP intensity median modified Z-score
1,Cc1ccc2c(c1)CC[C@H]1CC(=O)CC[C@]21C [euspeclibcmpd2206],0.163
2,COc1cccc(O)c1O [euspeclibcmpd1624],10.7 (active)
3,c1ccc(-c2ccc(C(c3ccccc3)n3ccnc3)cc2)cc1 (stereo not drawn) [euspeclibcmpd741],3.36 (active)
4,CCCc1nn(C)c2c(=O)nc(-c3cc(S(=O)(=O)N4CCN(C)CC4)ccc3OCC)[nH]c12 [euspeclibcmpd1008],-0.649
5,CC(NCCc1ccc(O)cc1)C(O)c1ccc(O)cc1 (stereo not drawn) [euspeclibcmpd402],0.107
6,COc1cc(C=CC(=O)O)ccc1O [euspeclibcmpd1346],-0.142
7,Cc1ccc(-c2cc(C(F)(F)F)nn2-c2ccc(S(N)(=O)=O)cc2)cc1 [euspeclibcmpd595],2.01 (active)
8,CC(=O)O[C@H]1CC[C@]2(C)C3CC[C@@]4(C)C(CC5O[C@@]6(CCC(C)CO6)[C@@H](C)C54)C3CC[C@@H]2C1 (stereo partly drawn) [euspeclibcmpd1531],-0.369
9,CCCC(C(=O)OCCN(CC)CC)(c1ccccc1)c1ccccc1 [euspeclibcmpd434],-0.794
10,COc1cc(OC)c2c(=O)c(-c3ccc4c(c3)OCO4)coc2c1 [euspeclibcmpd1964],0.515
11,N=c1c2c([nH]c3ccccc13)CCCC2 [euspeclibcmpd944],-0.0541
12,C[C@H](CCC(=O)O)[C@H]1CCC2C3C(CC[C@@]21C)[C@@]1(C)CC[C@@H](O)C[C@H]1C[C@@H]3O (stereo partly drawn) [euspeclibcmpd2109],-0.352
13,Cc1c(S(=O)(=O)O)oc2c1C(=O)C(=O)c1c-2ccc2c1CCCC2(C)C [euspeclibcmpd2216],0
14,CC1CCC2(C(=O)O)CCC3(C)C(=CCC4C5(C)CC(O)C(O)C(C)(CO)C5CCC43C)C2C1C (stereo not drawn) [euspeclibcmpd1959],-0.237
15,O=C(O)c1cc(N=Nc2ccc(S(=O)(=O)N=c3cccc[nH]3)cc2)ccc1O [euspeclibcmpd280],-0.614
16,NC(=O)CCC(NC(=O)C(N)CO)C(=O)O (stereo not drawn) [euspeclibcmpd2427],-0.15
17,COC(=O)c1c(OC)cc2c(c1C)Oc1c(Cl)c(O)c(Cl)c(C)c1C(=O)O2 [euspeclibcmpd1672],0.324
18,CC(=O)O[C@H]1C[C@@H](OC(C)=O)C(C)(C)C2CC(=O)[C@]3(C)C(CC[C@@]4(C)C(C(=O)O)OC(=O)C5OC543)[C@]21C (stereo partly drawn) [euspeclibcmpd1389],-0.386
19,CC(=O)O[C@@H]1CC2C(C)(C)C(=O)C3OC3[C@]2(C)C2CC[C@@]3(C)[C@H](c4ccoc4)OC(=O)C4OC43[C@@]21C (stereo partly drawn) [euspeclibcmpd1644],5.41 (active)

row,Structure (SMILES),Srxn1-GFP intensity median modified Z-score
1,CCS(=O)(=O)N1CCCC(C(=O)NCCCN(C)OC)C1 (stereo not drawn),0.974
2,CC(=O)OCC(=O)[C@@]12N=C(C)O[C@@H]1CC1C3CC=C4CC(=O)C=C[C@]4(C)C3[C@@H](O)C[C@@]12C (stereo partly drawn) [euspeclibcmpd781],-0.377
3,N=C(N)SCCN [euspeclibcmpd1761],3.8 (active)
4,OC[C@H]1O[C@H](OC[C@H]2O[C@@H](O)[C@H](O)[C@@H](O)[C@@H]2O)[C@H](O)[C@@H](O)[C@H]1O [euspeclibcmpd1651],-0.055
5,CC1(C)C(=O)C2C[C@@]3(O)C4=CC(=O)O[C@@H](c5ccoc5)[C@]4(C)CCC3[C@](C)(C2=O)[C@H]1CC(=O)O (stereo partly drawn) [euspeclibcmpd1558],-0.051
6,O=C(C=Cc1ccc(O)cc1)c1ccccc1O [euspeclibcmpd2063],-0.0605
7,Cc1nc(=N)c(C[n+]2csc(CCO)c2C)c[nH]1 [euspeclibcmpd454],-0.15
8,N=C(N)N/N=C\c1c(Cl)cccc1Cl [euspeclibcmpd143],0.55
9,CC1(C)SC2C(NC(=O)C(C(=O)O)c3ccsc3)C(=O)N2C1C(=O)O (stereo not drawn) [euspeclibcmpd2129],-0.127
10,CCOC(=O)c1c(C)cc(O)c(C=O)c1O [euspeclibcmpd1571],-0.398
11,C=C[C@](C)(O)CCC=C(C)C [euspeclibcmpd1465],-0.00229
12,Cc1ccc(-n2c(C)cc(C(=O)COC(=O)C3CC4C=CC3C4)c2C)cc1C (stereo not drawn),0.589
13,O=C(CCBr)N1CCN(C(=O)CCBr)CC1 [euspeclibcmpd576],2.59 (active)
14,CC(C)(ON=C(C(=O)NC1C(=O)N2C(C(=O)O)=C(C[n+]3ccccc3)CSC12)c1csc(=N)[nH]1)C(=O)O (stereo not drawn) [euspeclibcmpd603],-0.205
15,NCCOB(c1ccccc1)c1ccccc1 [euspeclibcmpd2465],7.48 (active)
16,CCCc1nc(C(C)(C)O)c(C(=O)OCc2oc(=O)oc2C)n1Cc1ccc(-c2ccccc2-c2nn[nH]n2)cc1 [euspeclibcmpd716],-0.529
17,CC(CCc1ccc(O)cc1)NCC(O)c1ccc(O)cc1 (stereo not drawn) [euspeclibcmpd467],0.894
18,CC[C@H]1OC(=O)C(C)[C@@H](O[C@H]2C[C@@](C)(OC)[C@@H](O)[C@H](C)O2)[C@H](C)[C@@H](O[C@@H]2O[C@H](C)C[C@H](N(C)C)[C@H]2O)[C@](C)(OC)CC(C)C(=O)C(C)[C@@H](O)[C@]1(C)O (stereo partly drawn) [euspeclibcmpd669],1.56
19,CC(=O)Oc1c(C)cccc1C(=O)O [euspeclibcmpd1264],-0.393
